Source: the supplement of paper PMC9135407
Where “and” joins values, the source holds several entries; their conditions need not be identical. Equal values may be shown once. Where a name gives a salt, the structure may show the parent alone. Hit rate of the full screen: of about 5,800 compounds, about 620 (11%) showed activity. Only a selection was taken, and actives are over-represented in it overall. Unmarked numbers belong to inactive results.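 How the source made its calls: active = score above a cut-off or among the top three wells of a plate; in these data no inactive exceeds 0.85.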

Test system: primary human hepatic stellate cells (donor 1)
Assay: scaled lipid accumulation score (0 = DMSO-like, 1 = nortriptyline-like); higher = stronger HSC inactivation (lipid re-accumulation), active = hit call of the paper
Conditions: 48 h
[1] = library stock concentration: 10 mM
[2] = library stock concentration: 3.33 mM
[3] = library stock concentration: 6.9 mM

Compound: CN1CCN(C(=O)O[C@H]2c3nccnc3C(=O)N2c2ccc(Cl)cn2)CC1 [Eszopiclone]
- scaled lipid accumulation score [1]: ≤ 0

Compound: CN1CCN(C(=O)O[C@H]2c3nccnc3C(=O)N2c2ccc(Cl)cn2)CC1
- scaled lipid accumulation score [1]: 0.134

Compound: C#CCN[C@H](C)Cc1ccccc1 [R-(-)-Desmethyldeprenyl hydrochloride]
- scaled lipid accumulation score [1]: ≤ 0

Compound: CC[C@@H]1C=CC=CC[C@H](C)[C@@H](O)[C@@H](C)C(=O)[C@H](C)[C@@H](O)[C@H](C)C(=O)[C@H](C)[C@@H](O)[C@H](C)C=CC(=O)O[C@H]2[C@@H](C)[C@@H](CC1)O[C@@]1(CC[C@@H](C)[C@@H](C[C@H](C)O)O1)[C@@H]2C
- scaled lipid accumulation score [1]: ≤ 0

Compound: CN1[C@@H]2CC[C@H]1C[C@@H](OC(=O)C(CO)c1ccccc1)C2 (stereo partly specified) [Atropine sulfate monohydrate]
- scaled lipid accumulation score: 0.118

Compound: CN1[C@@H]2CC[C@H]1C[C@@H](OC(=O)C(CO)c1ccccc1)C2 (stereo partly specified)
- scaled lipid accumulation score [1]: ≤ 0

Compound: CN1[C@@H]2CC[C@H]1CC(OC(=O)N1Cc3ccccc3NC1=O)C2 (stereo partly specified) [DAU 5884 hydrochloride]
- scaled lipid accumulation score [1]: ≤ -0.001

Compound: CN1[C@@H]2CC[C@H]1C[C@@H](OC(=O)[C@H](CO)c1ccccc1)C2 [Hyoscyamine]
- scaled lipid accumulation score [2]: ≤ 0
- scaled lipid accumulation score [3]: ≤ -0.001
- scaled lipid accumulation score [1]: ≤ 0 and 0.017

Compound: CN1[C@@H]2CC[C@H]1C[C@@H](OC(=O)C(CO)c1ccccc1)C2 (stereo partly specified) [Atropine]
- scaled lipid accumulation score [2]: ≤ 0
- scaled lipid accumulation score [1]: ≤ 0

Compound: COc1ccc(C(=O)OC2C[C@H]3CC[C@@H](C2)N3C)cc1OC (stereo partly specified) [Convolamine hydrochloride]
- scaled lipid accumulation score: 0.027

Compound: CC(C(=O)OC1CC2CCC(C1)N2C)c1ccc(Br)cc1.O=C(O)/C=C\C(=O)O (stereo unspecified) [PG-9 maleate]
- scaled lipid accumulation score [1]: 0.958 (active)

Compound: CN1[C@@H]2CC[C@H]1C[C@@H](OC(=O)[C@H](CO)c1ccccc1)C2 [L-Hyoscyamine]
- scaled lipid accumulation score [1]: ≤ -0.07

Compound: CN1[C@@H]2CC[C@H]1C[C@@H](OC(=O)C(CO)c1ccccc1)C2 (stereo partly specified) [Atropine sulfate]
- scaled lipid accumulation score (library stock concentration: 5.2 mM): 0.019
- scaled lipid accumulation score [3]: 0.018
- scaled lipid accumulation score [1]: 0.196 and ≤ 0

Compound: CN1[C@@H]2CC[C@H]1C[C@@H](OC(=O)[C@H](CO)c1ccccc1)C2 [Hyoscyamine (L)]
- scaled lipid accumulation score: ≤ 0

Compound: CCC(Oc1ccc(Cl)cc1)C(=O)OC1CC2CCC(C1)N2C.O=C(O)/C=C\C(=O)O (stereo unspecified) [SM-21 maleate]
- scaled lipid accumulation score [1]: 0.886 (active)

Compound: CNCC(O)c1ccc(O)c(OC)c1 (stereo not drawn) [Metanephrine hydrochloride DL]
- scaled lipid accumulation score: 0.001
